# Test results taken from PubChem BioAssay (NCATS).
# Values joined by “and” are separate entries in the source; they are usually repeats but may differ in a detail not shown here. Identical values can stand only once. Active and inactive are the calls of the source. A call without a number means that no potency is given here. Unless noted, the call rests on the fitted dose curve; in most records, active means well fitted curve in the direction sought with a large enough effect; inconclusive means small, poorly fitted or top-dose-only effect, or another doubt; inactive means no such curve, though single readings can be large; an effect the other way counts as inactive or inconclusive.
# Legend:
# [1] = NCATS anti-infectives library activity on HEK293 viability as a counter-qHTS vs the C. elegans viability qHTS (AID 1745854);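 further: HEK293 cells exposed to compounds for 24 hr before the viability read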
# Outline: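 Counter-screen for cytotoxicity: HEK293, 24 hr, 37C, compounds up to 41.7 uM final (a dilution series, 1:5). Readout CellTiter-Glo luminescence, 10 min RT. Digitonin control, 83.3 uM final.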
# [2] = NCATS anti-infectives library activity on the primary C. elegans qHTS viability assay (AID 1745855; calls by dose curve)
# Outline: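 GFP read-out by 488 nm laser cytometry at day 0, 3 and 7, gated on object perimeter, area and peak intensity, scored viability of PE254-GFP-FLuc worms exposed to compound in S medium with bacterial capsules at 21 °C.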
# [3] = molecular target: Estrogen receptor (Homo sapiens) (UniProt P03372); assay: qHTS assay for small molecule antagonists of estrogen receptor alpha signaling (AID 588513; active means well fitted curve in the direction sought with a large enough effect in the signal ratio, with a control signal flat, not every such curve was filed as active; inconclusive means small, poorly fitted or top-dose-only effect, or effect the other way, or a change in a side signal; inactive means no such curve, though single readings can be large or run the other way; the % refers to the signal ratio; further: potency means the concentration at half of the fitted maximal effect)
# Estrogen receptor (Homo sapiens), sequence (P03372 whole entry, looked up): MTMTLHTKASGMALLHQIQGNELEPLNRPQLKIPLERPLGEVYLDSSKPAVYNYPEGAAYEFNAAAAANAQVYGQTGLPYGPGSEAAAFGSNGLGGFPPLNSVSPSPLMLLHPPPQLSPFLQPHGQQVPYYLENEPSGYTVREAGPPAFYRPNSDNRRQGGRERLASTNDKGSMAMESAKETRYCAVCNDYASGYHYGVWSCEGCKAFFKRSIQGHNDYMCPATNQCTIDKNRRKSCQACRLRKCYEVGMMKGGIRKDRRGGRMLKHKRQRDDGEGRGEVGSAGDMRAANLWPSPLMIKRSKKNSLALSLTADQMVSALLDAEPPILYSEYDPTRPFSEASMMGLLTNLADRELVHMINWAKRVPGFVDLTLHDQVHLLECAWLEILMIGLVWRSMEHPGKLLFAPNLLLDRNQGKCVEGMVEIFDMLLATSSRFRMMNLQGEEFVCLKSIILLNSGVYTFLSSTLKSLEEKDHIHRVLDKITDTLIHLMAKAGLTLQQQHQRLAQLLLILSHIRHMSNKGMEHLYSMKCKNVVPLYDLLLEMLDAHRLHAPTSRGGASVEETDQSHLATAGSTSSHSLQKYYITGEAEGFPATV
# Outline: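 ER-alpha-UAS-bla GripTite HEK 293 cells in 2% charcoal/dextran-treated FBS medium; compounds titrated (1:2, duplicate), then stimulated with 0.5 nM 17-beta-estradiol for 18 h at 37C. CCF4 beta-lactamase fluorescence; Hill-fit IC50 and efficacy.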
# [4] = molecular target: Glucocorticoid receptor (Homo sapiens) (UniProt P04150); assay: qHTS assay for small molecule agonists of glucocorticoid receptor signaling (AID 588532; active means well fitted curve in the direction sought with a large enough effect in the signal ratio, with a control signal flat; inconclusive means small, poorly fitted or top-dose-only effect, or a change in a side signal; inactive means no such curve, though single readings can be large or run the other way; the % refers to the signal ratio); details: HeLa MMTV-bla, beta-lactamase ratio, agonist, 18 h; stronger effect = higher value; percent of dexamethasone control, DMSO zero
# Glucocorticoid receptor (Homo sapiens), sequence (P04150 whole entry, looked up): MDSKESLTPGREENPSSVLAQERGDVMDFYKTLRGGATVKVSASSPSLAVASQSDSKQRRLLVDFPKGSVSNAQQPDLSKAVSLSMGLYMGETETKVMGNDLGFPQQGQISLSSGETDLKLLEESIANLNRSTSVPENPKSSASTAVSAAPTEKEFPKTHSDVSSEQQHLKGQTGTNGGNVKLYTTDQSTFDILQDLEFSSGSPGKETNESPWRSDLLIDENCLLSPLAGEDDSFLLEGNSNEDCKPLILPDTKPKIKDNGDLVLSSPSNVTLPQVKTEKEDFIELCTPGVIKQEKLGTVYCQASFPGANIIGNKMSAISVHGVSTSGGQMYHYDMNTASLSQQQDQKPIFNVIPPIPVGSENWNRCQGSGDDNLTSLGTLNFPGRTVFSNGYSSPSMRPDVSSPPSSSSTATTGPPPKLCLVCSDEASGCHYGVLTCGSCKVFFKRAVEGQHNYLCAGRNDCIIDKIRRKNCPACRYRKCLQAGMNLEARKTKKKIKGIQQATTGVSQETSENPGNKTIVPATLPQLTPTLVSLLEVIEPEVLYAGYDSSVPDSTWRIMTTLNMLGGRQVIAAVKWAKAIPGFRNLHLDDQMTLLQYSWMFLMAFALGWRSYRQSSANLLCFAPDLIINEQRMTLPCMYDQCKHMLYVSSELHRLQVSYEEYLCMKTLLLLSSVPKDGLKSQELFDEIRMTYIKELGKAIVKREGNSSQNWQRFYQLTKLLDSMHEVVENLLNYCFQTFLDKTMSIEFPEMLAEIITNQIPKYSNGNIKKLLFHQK
# Outline: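 MMTV-bla HeLa, beta-lactamase reporter; medium with 1% charcoal/dextran-stripped FBS; cpds up to 92 uM, 18 h, 37 C; CCF4 readout 460/530 nm; Hill fit → EC50, efficacy vs 0.1 uM dexamethasone = 100%.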
# [5] = molecular target: Vitamin D3 receptor (Homo sapiens) (UniProt P11473); assay: qHTS assay for small molecule antagonists of vitamin D receptor signaling (AID 588541; calls by dose curve;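 further: receptor activated by calcitriol during compound treatment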)
# Vitamin D3 receptor (Homo sapiens), sequence (P11473 whole entry, looked up): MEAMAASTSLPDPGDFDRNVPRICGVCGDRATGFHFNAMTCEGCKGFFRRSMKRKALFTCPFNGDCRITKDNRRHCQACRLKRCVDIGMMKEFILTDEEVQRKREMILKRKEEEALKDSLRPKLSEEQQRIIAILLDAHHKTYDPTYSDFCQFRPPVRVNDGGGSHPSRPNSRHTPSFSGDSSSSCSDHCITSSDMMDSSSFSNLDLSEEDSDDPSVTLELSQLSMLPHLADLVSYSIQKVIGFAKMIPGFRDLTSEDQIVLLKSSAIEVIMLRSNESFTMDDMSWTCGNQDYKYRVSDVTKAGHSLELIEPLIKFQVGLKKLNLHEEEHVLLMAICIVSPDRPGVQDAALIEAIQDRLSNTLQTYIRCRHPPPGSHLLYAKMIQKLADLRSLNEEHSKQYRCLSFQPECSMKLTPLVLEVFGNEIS
# Outline: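 VDR-UAS-bla HEK293T cells (2000/well, 2% charcoal-stripped FBS) were treated with titrated compounds plus 1-alpha,25-dihydroxyvitamin D3 (50 nM or 3 nM final) for 16 h at 37 C. CCF4 beta-lactamase fluorescence was read; Hill fits gave IC50.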
# [6] = qHTS assay for environmental chemicals that activate the Aryl hydrocarbon Receptor (AhR) signaling pathway (AID 651777); details: 1A2-DRE human hepatoma cells, luciferase, 24 h; activation: stronger effect = higher value; further: nearly all actives have a fitted effect of over 15% in size; further: potency means the concentration at half of the fitted maximal effect
# Outline: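 Luminescence (One-Glo, 30 min, room temperature) reports AhR-driven luciferase in stably transfected human hepatoma cells bearing DRE and CYP1A2 promoter. Cells (1,200/well) were treated with compound for 24 hr at 37 C in qHTS format.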
# [7] = molecular target: Peroxisome proliferator-activated receptor alpha (Homo sapiens) (UniProt Q07869); assay: qHTS assay for small molecule agonists of the peroxisome proliferator-activated receptor alpha (PPARalpha) signaling pathway (AID 651778); details: PathHunter PPARalpha complementation, chemiluminescence, 6 h; stronger effect = higher value
# Peroxisome proliferator-activated receptor alpha (Homo sapiens), sequence (Q07869 whole entry, looked up): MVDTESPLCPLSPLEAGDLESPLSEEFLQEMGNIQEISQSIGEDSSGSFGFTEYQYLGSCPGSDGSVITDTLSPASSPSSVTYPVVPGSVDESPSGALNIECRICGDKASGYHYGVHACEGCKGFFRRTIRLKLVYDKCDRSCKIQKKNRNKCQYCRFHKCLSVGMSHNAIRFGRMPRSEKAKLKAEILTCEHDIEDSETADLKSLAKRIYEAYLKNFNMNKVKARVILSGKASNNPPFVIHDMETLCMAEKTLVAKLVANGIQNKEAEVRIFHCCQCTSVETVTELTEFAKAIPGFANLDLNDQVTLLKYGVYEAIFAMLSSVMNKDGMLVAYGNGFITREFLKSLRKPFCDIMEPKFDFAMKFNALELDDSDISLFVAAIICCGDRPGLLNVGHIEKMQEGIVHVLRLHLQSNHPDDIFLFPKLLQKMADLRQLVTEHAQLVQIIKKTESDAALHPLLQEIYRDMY
# Outline: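 Cells plated at 2,000/well and held overnight at 37 C, 5% CO2, then compound added by pin tool for 6 hr; after PathHunter detection reagent and 60 min at room temperature, chemiluminescence from enzyme complementation was read.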
# [8] = qHTS assay for small molecule agonists of the antioxidant response element (ARE) signaling pathway measured by Nrf2-dependant transcriptional activity - cell viability counter screen (AID 720653; active means well fitted curve in the direction sought with a large enough effect in the repeat runs; inconclusive means weak or mixed curves; inactive means no such curve, though single readings can be large; an effect the other way counts as inactive or inconclusive); details: ARE-bla HepG2 viability, CellTiter-Glo ATP luminescence, 16 h; max response: stronger effect = lower value
# Outline: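 ARE-bla HepG2 cells (2,000/well) rested 5 hrs at 37C/5% CO2, then exposed to compounds in DMSO for 16 hrs. Viability was read in the same wells as intracellular ATP by luminescence, 30 min at room temperature after reagent addition.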
# [9] = qHTS assay for cell viability of the p53RE-bla HCT-116 cell line (AID 743292); further: nearly all actives have a fitted effect of over 55% in size
# Outline: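 ATP-based luminescent viability (CellTiter-Glo, 30 min RT) after 16 h compound treatment at 37 C of p53RE-bla HCT-116 cells, seeded at 4,000 cells/well and rested 5 h before dosing.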
# [10] = molecular target: Voltage-gated inwardly rectifying potassium channel KCNH2 (Homo sapiens) (UniProt Q12809); assay: qHTS Assay for Small Molecule Inhibitors of the Human hERG Channel Activity (AID 588834);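 further: lower thallium flux fluorescence means stronger hERG block; nearly all actives have a fitted effect of over 50% in size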; further: potency means the concentration at half of the fitted maximal effect
# Voltage-gated inwardly rectifying potassium channel KCNH2 (Homo sapiens), sequence (Q12809 whole entry, looked up): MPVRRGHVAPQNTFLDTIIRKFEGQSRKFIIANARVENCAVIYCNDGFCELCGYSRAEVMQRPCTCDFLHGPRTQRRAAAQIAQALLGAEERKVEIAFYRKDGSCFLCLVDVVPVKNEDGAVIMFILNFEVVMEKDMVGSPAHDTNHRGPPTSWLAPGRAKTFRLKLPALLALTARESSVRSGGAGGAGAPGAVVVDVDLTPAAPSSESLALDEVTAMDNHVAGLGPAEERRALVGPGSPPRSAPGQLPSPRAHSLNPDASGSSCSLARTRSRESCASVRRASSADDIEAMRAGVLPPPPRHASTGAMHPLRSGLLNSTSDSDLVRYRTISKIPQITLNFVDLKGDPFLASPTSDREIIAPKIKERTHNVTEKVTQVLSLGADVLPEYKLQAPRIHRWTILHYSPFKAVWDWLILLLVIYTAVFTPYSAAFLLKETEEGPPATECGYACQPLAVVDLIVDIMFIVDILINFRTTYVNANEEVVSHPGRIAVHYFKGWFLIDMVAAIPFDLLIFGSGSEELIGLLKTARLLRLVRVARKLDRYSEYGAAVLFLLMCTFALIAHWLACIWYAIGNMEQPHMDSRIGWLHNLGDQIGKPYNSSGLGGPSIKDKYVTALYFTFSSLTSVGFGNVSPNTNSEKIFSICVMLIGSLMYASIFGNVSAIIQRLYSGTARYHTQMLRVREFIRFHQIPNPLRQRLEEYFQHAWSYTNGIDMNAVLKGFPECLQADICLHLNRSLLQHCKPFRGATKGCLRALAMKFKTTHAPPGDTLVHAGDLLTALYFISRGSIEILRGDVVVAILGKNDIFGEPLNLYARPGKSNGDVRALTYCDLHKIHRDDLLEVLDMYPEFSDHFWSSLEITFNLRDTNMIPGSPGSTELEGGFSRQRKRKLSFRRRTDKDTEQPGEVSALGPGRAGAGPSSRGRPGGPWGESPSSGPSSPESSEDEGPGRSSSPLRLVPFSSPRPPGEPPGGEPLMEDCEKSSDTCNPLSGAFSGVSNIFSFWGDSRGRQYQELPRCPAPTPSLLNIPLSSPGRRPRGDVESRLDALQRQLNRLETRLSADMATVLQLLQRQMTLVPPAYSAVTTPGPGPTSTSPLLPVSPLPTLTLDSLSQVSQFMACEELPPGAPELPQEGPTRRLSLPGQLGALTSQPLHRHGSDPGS
# Outline: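 Thallium serves as surrogate for K+ influx through BacMam-delivered hERG in U2OS cells. Compounds are added for about 10 minutes after dye loading; stimulation buffer then starts flux, monitored kinetically on FDSS.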
# [11] = molecular target: Rap guanine nucleotide exchange factor 3 (Homo sapiens) (UniProt O95398); assay: Confirmatory qHTS for agonist of cAMP-regulated guanine nucleotide exchange factor 3 (EPAC1) (AID 1645881);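 further: EPAC1 catalysed release of BODIPY-GDP from Rap1B seen as fluorescence loss; nearly all actives have a fitted effect of over 75% in size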
# Rap guanine nucleotide exchange factor 3 (Homo sapiens), sequence (O95398 whole entry, looked up): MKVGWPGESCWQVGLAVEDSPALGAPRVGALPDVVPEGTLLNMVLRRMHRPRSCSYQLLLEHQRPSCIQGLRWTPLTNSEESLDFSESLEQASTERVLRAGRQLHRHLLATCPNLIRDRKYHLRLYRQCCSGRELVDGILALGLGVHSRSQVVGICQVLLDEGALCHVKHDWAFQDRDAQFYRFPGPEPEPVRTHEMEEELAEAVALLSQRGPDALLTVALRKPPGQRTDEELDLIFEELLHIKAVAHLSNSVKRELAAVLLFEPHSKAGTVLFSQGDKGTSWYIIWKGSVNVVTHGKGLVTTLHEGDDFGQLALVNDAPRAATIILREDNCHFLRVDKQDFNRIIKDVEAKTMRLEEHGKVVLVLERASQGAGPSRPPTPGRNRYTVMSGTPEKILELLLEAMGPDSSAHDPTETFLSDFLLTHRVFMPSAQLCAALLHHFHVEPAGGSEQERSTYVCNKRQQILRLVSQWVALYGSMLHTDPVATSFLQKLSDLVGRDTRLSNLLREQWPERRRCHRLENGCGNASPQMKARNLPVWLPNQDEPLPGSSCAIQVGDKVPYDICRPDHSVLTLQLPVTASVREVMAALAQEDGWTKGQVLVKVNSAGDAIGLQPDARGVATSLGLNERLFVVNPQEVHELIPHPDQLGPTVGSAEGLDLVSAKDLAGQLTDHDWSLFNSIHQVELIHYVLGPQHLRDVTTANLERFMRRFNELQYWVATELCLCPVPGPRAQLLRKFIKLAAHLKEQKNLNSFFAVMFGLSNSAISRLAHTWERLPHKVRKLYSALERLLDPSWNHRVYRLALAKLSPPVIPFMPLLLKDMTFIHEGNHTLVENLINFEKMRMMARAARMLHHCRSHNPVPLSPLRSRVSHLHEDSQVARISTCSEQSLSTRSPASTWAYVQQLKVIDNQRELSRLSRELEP
# [12] = qHTS profiling of the MIPE4 collection as inhibitors of Plasmodium falciparum (3D7) proliferation (AID 743344; call rule not given here); details: P. falciparum 3D7 in erythrocytes, SYBR Green DNA fluorescence, 72 h; at 28.5 µM (top of the series) unless noted
# Outline: (§1)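 Parasite DNA was quantified by SYBR Green I fluorescence (ex 485, em 535 nm) after overnight lysis in saponin/Triton buffer at room temperature. Cultures at 0.3% parasitemia and 2.5% hematocrit were first exposed to compound for 72 h at 37 C; signals were normalised to artemisinin (0.29 uM) and vehicle wells.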
# [13] = qHTS profiling of the MIPE4 collection as inhibitors of Plasmodium falciparum (DD2) proliferation (AID 743345; call rule not given here); details: P. falciparum Dd2 in erythrocytes, SYBR Green DNA, 72 h; at 28.5 µM (top of the series) unless noted
# Outline: as §1
# [14] = qHTS profiling of the MIPE4 collection as inhibitors of Plasmodium falciparum (DD2) proliferation (Rep 2) (AID 743346; call rule not given here); details: P. falciparum Dd2 in erythrocytes, SYBR Green DNA, 72 h; at 28.5 µM (top of the series) unless noted
# Outline: as §1
# [15] = qHTS profiling of the MIPE4 collection as inhibitors of Plasmodium falciparum (HB3) proliferation (AID 743347; call rule not given here); details: P. falciparum HB3 in erythrocytes, SYBR Green DNA, 72 h; at 28.5 µM (top of the series) unless noted
# Outline: as §1
# [16] = molecular target: ATP-dependent 6-phosphofructokinase (Trypanosoma brucei brucei) (UniProt O15648); assay: qHTS Assay to Find Inhibitors of T. brucei phosphofructokinase: hit validation (AID 492961);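 further: luminescence reports ADP formed as PFK phosphorylates fructose-6-phosphate with ATP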
# ATP-dependent 6-phosphofructokinase (Trypanosoma brucei brucei), sequence (O15648 whole entry, looked up): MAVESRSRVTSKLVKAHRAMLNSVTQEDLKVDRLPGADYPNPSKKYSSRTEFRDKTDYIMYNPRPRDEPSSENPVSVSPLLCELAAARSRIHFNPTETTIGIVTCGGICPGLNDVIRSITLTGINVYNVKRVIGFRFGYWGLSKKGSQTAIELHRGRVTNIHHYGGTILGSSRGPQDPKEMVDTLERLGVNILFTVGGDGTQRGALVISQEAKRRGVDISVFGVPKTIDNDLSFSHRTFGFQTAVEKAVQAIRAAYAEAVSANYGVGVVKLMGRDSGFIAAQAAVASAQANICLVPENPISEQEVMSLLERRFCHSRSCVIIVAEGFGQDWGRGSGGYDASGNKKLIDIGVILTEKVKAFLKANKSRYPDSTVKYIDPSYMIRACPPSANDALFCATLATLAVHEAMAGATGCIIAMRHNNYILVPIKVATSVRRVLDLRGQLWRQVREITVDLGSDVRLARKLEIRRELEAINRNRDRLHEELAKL
# Outline: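 PFK 1.25 nM, F6P 0.5 mM, ATP 0.1 mM, MgCl2 5 mM, 0.1 M TEA pH 8.0, Tween20 0.01%, BSA 0.1%; 45 min RT. ADP-Glo two-step detection, luminescence. qHTS titration; curve fitting with curve-class categorization.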
# [17] = S16 Schwann cell PMP22 intronic element firefly luciferase assay (AID 624032); further: nearly all actives have a fitted effect of over 30% in size; further: potency means the concentration at half of the fitted maximal effect
# Outline: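 Rat S16 Schwann cells stably carrying a PMP22 intronic element-driven Fluc reporter were seeded overnight, then exposed to compounds for 24 h at 37 °C. Luminescence was normalized to PTC124 (positive control) and DMSO (0% activity).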
# [18] = S16 Schwann cell PMP22 intronic element beta-lactamase assay (AID 624044; calls by dose curve; further: nearly all actives have a fitted effect of over 15% in size)
# Outline: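 Beta-lactamase reporter under a PMP22 intronic regulatory element in stable S16 rat Schwann cells; 24 h compound exposure. 460 nm blue signal normalized between DMSO (0%) and potassium clavulanate, with 535 nm FRET tracking viability; curves classed by r2 and response.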
# [19] = test system: JCK; assay: qHTS profiling for inhibitors of Plasmodium falciparum proliferation (AID 504749); further: nearly all actives have a fitted effect of over 60% in size; further: potency means the concentration at half of the fitted maximal effect; details: P. falciparum in erythrocytes, SYBR Green DNA, 72 h; series mostly up to 28.7 µM
# Outline: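 Quantitative HTS: compounds pinned into medium, infected erythrocytes added (0.3% parasitemia, 2.5% hematocrit), 72 h culture at 37 C under 5% CO2. Saponin/Triton lysis with SYBR Green I, overnight RT, then fluorescence read.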
# [20] = Cytotoxicity counterscreen for inhibitors of SARS-CoV-2 cell entry (AID 1645845; calls by dose curve; further: nearly all actives have a fitted effect of over 50% in size)
# Outline: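 After a 15 min room-temperature ATPLite 1step step, luminescence reflected ATP remaining in HEK293-ACE2 cells exposed to compound for 1 h plus 48 h at 37 C, with percent activity set by cell and no-cell controls.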
compound,measurement,setting,value
O=NN1CCCC1c1cccnc1 (centres undefined),Potency,[1],inactive
same,Potency,[2],inactive
Cc1ccc2cc3c(ccc4ccccc43)c3c2c1CC3,Potency,[3],inactive
same,activation,[4],4.51% (inactive)
same,outcome,[5],inactive
same,Potency,[6],8.91 µM (active)
same,max response,[7],-0.967% (inactive)
same,max response,[8],-7.15% (inactive)
same,outcome,[9],inactive
CC(C)(c1ccc(OCC2CO2)cc1)c1ccc(OCC2CO2)cc1 (centres undefined),Potency,[3],31.6 µM [inconclusive] (active)
same,activation,[4],-1.68% (inactive) and 2.51% (inactive)
same,outcome,[5],inactive
same,Potency,[10],28.2 µM (active)
same,activation,[6],-0.167% (inactive) and 1.71% (inactive)
same,max response,[7],-4.29% (inactive) and -0.125% (inactive)
same,max response,[8],-3.1% (inactive)
same,outcome,[9],inactive
C(=C/c1ccccc1)/CN1CCN(CCOC(c2ccccc2)c2ccccc2)CC1,outcome,[11],inactive
O=C1CC[C@@]2(O)[C@H]3Cc4ccc(O)c5c4C2(CCN3CC2CC2)[C@H]1O5,"parasite growth, % of DMSO control",[12],101%
same,"parasite growth remaining, % of DMSO control (lower = more inhibition)",[13],82%
same,"parasite growth, % of control (lower = inhibition)",[14],59.1%
same,"growth, % of control",[15],94.1%
CCN1C[C@]2(COC)[C@H](O)C[C@H](OC)[C@]34C1C([C@H](OC)[C@H]23)[C@]1(OC(C)=O)C2[C@@H](OC(=O)c3ccccc3)C(O)(C[C@H]24)[C@@H](OC)[C@@H]1O,Potency,[16],inactive
same,Potency,[17],inactive
same,Potency,[18],inactive
same,Potency,[19],inactive
CCC(=O)CCCCC[C@@H]1NC(=O)[C@H]2CCCCN2C(=O)[C@H]([C@@H](C)CC)NC(=O)[C@H](Cc2cn(OC)c3ccccc23)NC1=O,Potency,[1],inactive
same,Potency,[2],inactive
C=C(C)CN1CC[C@@]23c4c5ccc(O)c4O[C@H]2c2[nH]c4ccccc4c2C[C@]3(O)[C@@H]1C5,outcome,[11],inactive
N#CC(C#N)=Cc1ccc([N+](=O)[O-])c(O)c1,Potency,[10],inactive
O=C(O)c1ccccc1-c1c2cc(Br)c(=O)cc-2oc2[c]([Hg])c(O)c(Br)cc12,Potency,[17],inactive
same,Potency,[18],inactive
same,Potency,[19],inactive
CC(C)[C@@]1(NC(=O)[C@H]2CC3c4cccc5[nH]cc(c45)C[C@H]3N(C)C2)O[C@@]2(O)C3CCCN3C(=O)[C@@H](Cc3ccccc3)N2C1=O (some centres undefined),Potency,[16],inactive
same,Potency,[17],5.1 µM (active)
same,Potency,[18],inactive
same,Potency,[19],7.94 µM (active)
Cc1ncc(C[n+]2csc(CCO)c2C)c(=O)[nH]1,"parasite growth, % of DMSO control",[12],96.7%
same,"parasite growth remaining, % of DMSO control (lower = more inhibition)",[13],104%
same,"parasite growth, % of control (lower = inhibition)",[14],113%
same,"growth, % of control",[15],73.2%
COc1cc(S(C)(=O)=O)ccc1Nc1nc2ccc(-c3ccc(NC(=O)[C@H](C)c4ccc(F)cc4)cc3)cn2n1,Potency,[20],inactive
Cc1onc(-c2ccccc2)c1C(=O)N[C@@H]1C(=O)N2[C@@H]1SC(C)(C)[C@@H]2C(=O)O,Potency,[20],inactive
CCC(CC)CC1(C(=O)Nc2ccccc2SC(=O)C(C)C)CCCCC1,Potency,[20],inactive
